# Source: PubChem BioAssay (The Scripps Research Institute Molecular Screening Center)
# ZTA DNA inh: counter-screen for EBNA-1 inhibitors: inhibitors of Epstein-Barr virus ZTA. ZTA-DNA binding, fluorescence polarization. hit rate 0.15% among 320,000. P03206. AID 2234. inhibition, % at 11 µM; in the data active means inhibition above about 33%
# Target sequence (P03206 whole entry, looked up): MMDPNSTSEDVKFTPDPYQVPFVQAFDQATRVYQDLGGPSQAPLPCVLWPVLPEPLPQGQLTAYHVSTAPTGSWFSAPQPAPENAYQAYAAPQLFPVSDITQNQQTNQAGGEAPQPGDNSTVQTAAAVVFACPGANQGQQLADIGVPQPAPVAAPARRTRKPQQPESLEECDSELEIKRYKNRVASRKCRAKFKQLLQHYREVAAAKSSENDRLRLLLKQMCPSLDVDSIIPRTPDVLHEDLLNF
# EBNA-1 inhibitor: EBNA-1 DNA-binding inhibitors, primary screen, biochemical, fluorescence polarization; hit rate 0.34% among 300,000; inhibition, % at 14.8 µM; in the data active means inhibition above about 28%
# PAFAH2 FP inh: PAFAH2 enzyme inhibitors, primary screen, biochemical, fluorescence polarization, human. hit rate 0.99% among 340,000. Platelet-activating factor acetylhydrolase 2, cytoplasmic (Homo sapiens), Q99487. inhibition, % at 3.39 µM. recombinant PAFAH2, FP-rhodamine activity probe;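 active means inhibition above the mean over all tested compounds plus 3 SD, cut at about 30% in these data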;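 further: inhibitors block probe labeling of enzyme so polarization drops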
# PAFAH1B2 inh: PAFAH1B2 enzyme inhibitors, primary screen, biochemical, fluorescence polarization, human | Platelet-activating factor acetylhydrolase IB subunit alpha2 (Homo sapiens), P68402 | recombinant PAFAH1B2, FP-rhodamine activity probe | inhibition, % at 3.39 µM | hit rate 1.2% among 340,000 | AID 492953, 2010;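 active means inhibition above the mean of all tested compounds plus 3 SD, cut at about 24% in these data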
# Target sequence (P68402 whole entry, looked up): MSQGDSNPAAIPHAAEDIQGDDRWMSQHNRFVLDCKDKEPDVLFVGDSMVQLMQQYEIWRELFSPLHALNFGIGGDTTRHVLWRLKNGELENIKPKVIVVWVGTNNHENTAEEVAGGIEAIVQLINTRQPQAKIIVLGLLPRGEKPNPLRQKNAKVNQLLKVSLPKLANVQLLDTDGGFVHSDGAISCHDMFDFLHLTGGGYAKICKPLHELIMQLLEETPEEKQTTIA
# PAFAH1B3 FP inh: PAFAH1B3 enzyme inhibitors, primary screen, biochemical, fluorescence polarization, human; Platelet-activating factor acetylhydrolase IB subunit alpha1 (Homo sapiens), Q15102; recombinant PAFAH1B3, FP-rhodamine probe; inhibition, % at 3.39 µM; hit rate 0.28% among 340,000; AID 492972, 2010;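 active means inhibition above the screen-wide average of all tested compounds plus 3 SD, cut at about 25% in these data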
# pPAFAH inh: pPAFAH enzyme inhibitors, primary screen, biochemical, fluorescence polarization, human; inhibition, % at 3.39 µM; recombinant pPAFAH, FP-rhodamine probe fluorescence polarization; AID 463082, 2010; hit rate 1.5% among 330,000; Platelet-activating factor acetylhydrolase (Homo sapiens), Q13093;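 active means inhibition above the mean inhibition across the screen plus 3 SD, cut at about 25% in these data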;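 further: inhibitors block binding of the rhodamine activity-based probe so polarization drops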
# PAFAH2 FP conf: PAFAH2 enzyme inhibitors, confirmation, biochemical, fluorescence polarization, human | hit rate 65% among 2,300 | recombinant PAFAH2, FP-rhodamine activity probe | shares compounds with PAFAH2 FP inh | inhibition, % at 3.39 µM;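 active means mean inhibition over three repeats above a set limit taken from the earlier primary screen, cut at about 30% in these data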;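 further: inhibitor blocks binding of rhodamine activity probe so polarization falls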
# A number is an active result; 0 = inactive; - = no result shown. Shown are actives, neighbours in structure and some others; about 2.9% of the full set was active somewhere.
SMILES,ZTA DNA inh,EBNA-1 inhibitor,PAFAH2 FP inh,PAFAH1B2 inh,PAFAH1B3 FP inh,pPAFAH inh,PAFAH2 FP conf
CCOC(=O)c1c(-c2ccc(F)cc2)csc1NC(=O)C1CC=CCC1C(=O)O (centres undefined),0,0,0,0,0,0,-
CCOc1ccc(NC(=O)COC(=O)c2cc(C)oc2C)cc1,-,-,57,0,0,0,53
COc1cc(/C=C/C(=O)OCC(=O)N2CC3(C)CC2CC(C)(C)C3)ccc1O (centres undefined),0,0,42,0,0,0,0
CC(C)(CC(=O)OCC(=O)Nc1ccccc1F)CC1=NS(=O)(=O)c2ccccc2N1,0,0,31,0,0,0,0
COc1ccc(C(=O)OCC(=O)NC2CCCC2)c(OC)c1,0,0,70,0,0,0,56
Cc1ccc(N/N=C(\C#N)C(=O)c2ccsc2)cc1,0,0,0,0,0,0,-
Cc1cccc(C(=O)N/N=C/c2cc(Br)c(Br)o2)c1,0,0,0,0,0,0,-
COc1cc(C(=O)OCC(=O)Nc2ccc(C)cc2)cc(OC)c1OC,0,0,31,0,0,0,0
O=C(OCc1nnc(-c2ccccc2)o1)c1ccco1,0,0,45,0,0,0,42
O=C1CCCC/C=C\C[C@H](CC(=O)N(CCO)Cc2ccccc2)C(=O)N[C@@H](Cc2ccccc2)CO1,-,-,45,0,0,0,0
CC(=O)N1CCOCCOCCN(C(C)=O)CCOCC1,0,0,0,0,0,0,-
Cc1ccc(OC(C)C(=O)Nc2ccccc2C(=O)NCc2cccnc2)cc1C (centres undefined),0,0,0,0,0,0,-
Cc1ccc(C(=O)OCc2nnc(-c3ccccc3)o2)s1,0,0,81,0,0,0,73
O=c1oc(-c2cccc(Cl)c2)nc2c1cnn2-c1ccccc1,0,0,70,0,0,0,52
COc1ccccc1CNS(=O)(=O)N(C)C,0,0,0,0,0,0,-
Cc1cc(C(=O)OCC(=O)Nc2cccc([N+](=O)[O-])c2)c(C)o1,-,-,75,0,0,0,78
O=C(COC(=O)c1ccco1)Nc1ccccc1,0,0,68,0,0,0,66
Cc1ccc(NC(=O)COC(=O)c2ccc(Cl)nc2)cc1S(=O)(=O)N1CCCCC1,0,-,36,0,0,0,38
O=c1oc(-c2ccccc2F)nc2c1cnn2-c1ccccc1,0,0,74,0,0,0,45
Cc1ccc(CN2CCN(CC(=O)N/N=C/c3ccc(C)o3)CC2)cc1,0,0,0,0,0,0,-
COc1cccc(/C=C2/Sc3ccc(C(=O)NCCCN4CCCC4)cc3NC2=O)c1,0,0,0,0,0,0,-
O=C(COC(=O)c1ccccc1Br)NCCC1=CCCCC1,0,0,0,0,0,0,-
O=C(COC(=O)c1ccccc1O)NC12CC3CC(CC(C3)C1)C2,-,-,68,0,0,0,63
C/C(=N\NC(=O)Cc1cccn1C)c1ccco1,0,0,0,0,0,0,-
COc1ccc(C(=O)OCC(=O)NC2CCCC2)c(OC)c1OC,0,0,89,0,0,0,81
SMILES,ZTA DNA inh,EBNA-1 inhibitor,PAFAH2 FP inh,PAFAH1B2 inh,PAFAH1B3 FP inh,pPAFAH inh,PAFAH2 FP conf
Cc1ccc(C(=O)O/N=C2\CCS(=O)(=O)c3sccc32)cc1,0,0,88,0,0,0,83
COCCn1c(SCC(=O)c2c[nH]c3ccccc23)nnc1-c1ccncc1,0,0,0,0,0,0,-
CCOC(=O)c1c(-c2ccccc2)oc2ccc(OCC(=O)NNC(=O)CCCC(=O)O)cc12,-,-,41,0,0,-,0
O=C(CSc1nc2c(c(=O)n1-c1ccc(Cl)cc1)SCC2)Nc1nccs1,0,0,0,0,0,0,-
CCN(CC)S(=O)(=O)c1ccc(N2CCCC2)c(NC(=O)c2ccc(N3CCCC3=O)cc2)c1,0,0,0,0,0,0,-
COc1cc(C(=O)OCC(=O)NC2CCCCC2)cc(OC)c1OC,-,-,41,0,0,0,0
O=C(COC(=O)c1ccc2c(c1)OCCO2)NC1CCCCC1,0,-,87,0,0,0,77
O=C(N/N=C/c1coc2ccccc2c1=O)c1cc(Br)c(O)c(Br)c1,-,-,71,0,0,-,55
O=C(OCC(=O)c1ccc(Cl)s1)c1ccc(CO)cc1,0,0,61,0,0,0,51
O=C(Cn1c(=O)sc2ccccc21)Nc1ccc(O)cc1,0,0,31,0,0,0,0
CC1Cc2ccccc2N1S(=O)(=O)c1cccc(C(=O)OCC(=O)NCc2ccco2)c1 (centres undefined),0,0,33,0,0,0,0
O=S(=O)(c1ccc(Cl)cc1)N1CCC(N2CCCCCC2)CC1,0,0,0,0,0,0,-
O=C(Oc1ccc(/C=N/NC(=O)c2ccccc2O)cc1)c1ccccc1,0,0,0,0,0,0,-
CCOCCc1nnc(NC(=O)C2CC(=O)N(CCc3ccc(F)cc3)C2)s1 (centres undefined),0,0,0,0,0,0,-
COc1cc(/C=N/Nc2nc(=O)[nH]nc2C)cc([N+](=O)[O-])c1O,0,0,0,0,0,0,-
O=[N+]([O-])c1cc(Cl)cc(/C=N/Nc2nc3ccccc3s2)c1O,0,0,65,0,0,0,46
Cc1ccc(S(=O)(=O)NCCSc2ncccn2)cc1,0,0,0,0,0,0,-
CCN(c1ccccc1)S(=O)(=O)c1ccc(C(=O)Oc2ccc(C(C)=O)cc2)cc1,0,0,0,0,0,0,-
COc1ccc(-n2c(SCC(=O)Nc3ccc(Br)cc3)nc(O)cc2=O)cc1,0,0,0,0,0,0,-
Cn1cccc1C(=O)NC(=O)COC(=O)c1ccc(O)cc1,0,0,52,0,0,0,45
Cc1cccc(C(=O)OCC(=O)NC23CC4CC(CC(C4)C2)C3)c1O,-,-,59,0,0,0,46
O=C(c1ccc(COc2ccc(Cl)cc2Cl)o1)N1CCCC1,-,-,30,0,0,-,0
Cc1cc(=O)[nH]c(SCc2cccc3ccccc23)n1,0,0,35,0,0,0,0
COc1cc(/C=C/C(=O)OCC(=O)N2CCC(C)CC2)ccc1O,0,0,56,0,0,0,45
Cc1ccc(C(=O)O/N=C/c2ccc3c(c2)OCO3)cc1,0,0,48,0,0,0,51
Cc1ccc(NC(=O)CN(C)C(=O)COc2cccc3cccnc23)cc1,0,0,0,0,0,0,-
CCN(CC)S(=O)(=O)c1ccc(N2CCOCC2)c(NC(=O)Cc2cccc3ccccc23)c1,0,0,60,0,0,0,45
